HCV inhibitor: blocks hepatitis C virus. AID 651820. 340,000 tested, 3.4% active. Potency, µM (doses to about 41.8 µM), for the others: at the highest dose activity change, negative = inhibition, most hits filed as inhibitors. Huh7.5.1 HCVcc-Cre infection, luciferase reporter, 44 h; further: potency means the concentration at half of the fitted maximal effect
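Infectious HCV cell culture screen: compound-treated cells (1,000/well, pre-plated 4 h) are infected with HCVcc-Cre at roughly 0.5 moi and grown 44 h. Infection is quantified by luciferase signal after 15 min substrate incubation at room temperature.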
Pf growth 96h: inhibits malaria parasite growth, 96 h. Potency, µM (series often up to 28.7 µM), for the others: top-dose activity change, negative = inhibition, usual class: inhibitors. 320,000 tested, 6.9% active. P. falciparum luciferase reporter growth, 96 h; further: potency means the concentration at half of the fitted maximal effect
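P. falciparum expressing integrated firefly luciferase grown in erythrocytes (2% hematocrit, 0.05% parasitemia final) with compounds for 96 hours at 37 C, 5% CO2. Growth inhibition read as loss of luminescence after adding luciferase detection reagent.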
MARV entry inh: blocks Marburg virus binding to or entry into cells; AID 540276; 300,000 tested, 1.8% active; Potency, µM (top dose mostly 37.8 µM), for inactives: at the highest dose activity change, negative = inhibition, hits mostly inhibitors; Marburg virus pseudotyped entry inhibition, cell reporter; calls by dose curve; tested in HEK293 cells; further: potency means the concentration at half of the fitted maximal effect
Pf growth 48h: P. falciparum growth inhibition at 48 hours (one generation); P. falciparum luciferase growth in erythrocytes, 48 h; 310,000 tested, 5.9% active; Potency, µM (series often up to 28.7 µM), without a hit: at the highest dose activity change, negative = inhibition, most hits filed as inhibitors; further: potency means the concentration at half of the fitted maximal effect
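Luciferase-expressing parasites in RBCs, 2% Hct / 0.1% parasitemia final; RPMI 1640 + 0.5% Albumax; 37 C, 5% CO2, one generation; luminescence read-out, lower signal = inhibition.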
Lassa entry inh: inhibitors of Lassa virus binding or cell entry. Potency, µM (top dose mostly 37.9 µM), for inactives: top-dose activity change, negative = inhibition, actives largely listed as inhibitors. Lassa virus pseudotype entry inhibition, cell reporter. 300,000 tested, 1.2% active; calls by dose curve; tested in HEK293 cells; further: potency means the concentration at half of the fitted maximal effect; nearly all actives have a fitted effect of over 50% in size
HCMV antiviral: human cytomegalovirus inhibition; HFF cells, HCMV-luciferase reporter, 72 h; active compounds read low; activity change, negative = inhibition, % at 57.5 µM; 410,000 tested, 4.5% active; AID 1259415; in the data active means activity change below about -60%; inconclusive means no clear call, values can overlap the other calls; inactive means above about -39%
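Inhibition of viral replication was scored as loss of reporter luminescence in HFFs infected with HCMV-luciferase (MOI 1 PFU/cell) for 72 h; compounds tested at 2 doses, normalized to buffer and Salinomycin controls.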
Starred values were filed as active, the others as inactive; ? = inconclusive; . = not tested or not shown; [ ] = dose if it differs, or a comment. Shown are actives, neighbours in structure and some others; about 14% of the full set was active somewhere. Unless noted, the call rests on the fitted dose curve; in most records, active means well fitted inhibition curve with a large enough effect; inconclusive means small, poorly fitted or top-dose-only effect, or another doubt; inactive means no such curve, though single readings can be large or run the other way. On the % scale 0 is the no-effect control and ±100 the full control effect.

SMILES	HCV inhibitor	Pf growth 96h	MARV entry inh	Pf growth 48h	Lassa entry inh	HCMV antiviral
COC(=O)c1c(NC(=O)c2ccccc2N(C)S(=O)(=O)c2ccccc2)sc2c1CCCC2	?	?	4.5µM*	?	?	?
Cc1ccc(C(=O)N2CCN(c3ccc(NC(=S)NC(=O)c4cccs4)cc3)CC2)cc1	2.2µM*	-15%	7.9µM*	?	?	-74*
COc1ccc(N2C(=O)C(CN3CCN(C)CC3)C2c2ccccc2)cc1 (stereo not given)	35µM*	0%	?	-15%	0%	-23
CC(=O)c1ccc(OCC(O)CN2CCN(CCN3C(=O)c4cccc5cccc(c45)C3=O)CC2)cc1 (stereo not given)	?	-101%	?	-79%	?	-84*
CCn1c(COc2ccc(=O)n(-c3ccccc3)n2)nnc1SCc1ccccc1C	17%	?	-20%	?	-16%	-65*
O=C(c1cc([N+](=O)[O-])ccc1N1CCOCC1)N1CCN(c2ccc([N+](=O)[O-])cc2)CC1	2%	9.3µM*	?	?	3%	-14
O=C(CSc1nc2ccccc2o1)Nc1ccc(N2CCOCC2)c(Cl)c1	?	.	?	136%	6%	45
O=C(NCC1CCCO1)C1=CC2=NC(=S)N(c3ccccc3)C(=O)C2C=C1 (stereo not given)	.	.	-14%	.	.	.
CCOC(=O)Cn1c(=O)oc2cc(S(=O)(=O)Nc3ccccc3F)ccc21	.	.	19%[46.1 µM]	.	4%[46.1 µM]	-1
CC(C)c1ccc(/C=N/Nc2cc(N3CCOCC3)nc(N3CCOCC3)n2)cc1	?	-8%	?	?	?	-38
COc1ccc(-c2nnc3sc(-c4c(OC)cccc4OC)nn23)cc1	.	.	-2%	.	.	.
COc1cc2c(cc1OC)CN(S(C)(=O)=O)CC2	1%	29%	.	.	.	-85*
COc1ccc(N2CCN(C(=O)CCc3c[nH]c4ccccc34)CC2)cc1	-28%	?	-5%[46.1 µM]	-29%	?	-8
CCCN(C(=O)CSc1cc(-c2ccccc2)c2ccc(OC)cc2n1)C1CCS(=O)(=O)C1 (stereo not given)	-15%	9.3µM*	-8%	?	3%	20
Cc1nn(-c2ccccc2)c(N2CCCC2)c1/C=N/NC(=S)Nc1ccccc1C(F)(F)F	?	4.7µM*	?	?	?	?
COc1cc(NC(=O)c2nnn(Cc3ccc(F)cc3)c2N)cc(OC)c1	.	.	-11%[46.1 µM]	.	8%[46.1 µM]	-16
CC(C)COc1cccc(C(=O)Nc2ccc(CN3CCOCC3)cc2)c1	3.2µM*	8.3µM*	?	-28%[0.00184 µM]	?	-26
Cc1ccc(-n2ncc(C(=O)NCCN3CCCC3)c2C2CCN(C(=O)OC(C)(C)C)CC2)cc1	.	.	.	.	-23%[46.1 µM]	0
CN(C)CCNC(=O)c1onc(CSc2ccc(F)c(F)c2)c1C(=O)NCCN(C)C	13µM*	6.6µM*	.	8.3µM*	.	-36
Cc1cccc(OCC(=O)Nc2ccc3nc(SCc4ccccc4)sc3c2)c1	.	.	-13%[46.1 µM]	.	3%[46.1 µM]	23
Cc1ccc(S(=O)(=O)N2CCN(C(=O)CCc3c[nH]c4ccccc34)CC2)c(C)c1	-18%	7.4µM*	7%	?	?	3
CN(C(=O)COC(=O)c1ccc(C(C)(C)C)cc1)C1CCS(=O)(=O)C1 (stereo not given)	20%	-1%	4%	?	-11%	-35
Cc1sc2ncnc(N3CCC(C(=O)N(C)CC(=O)Nc4ccccc4Br)CC3)c2c1C	?	?	?	?	-27%	-63*
COc1ccc(OC)c(NC(=O)CSc2nc(C)cs2)c1	25µM*	.	-9%	0%	1%	32
Cc1nc(SCC(=O)Nc2cccc(Cl)c2)n[nH]1	8%	-9%	13%	13%	7%	-9
SMILES	HCV inhibitor	Pf growth 96h	MARV entry inh	Pf growth 48h	Lassa entry inh	HCMV antiviral
CCn1c(O)c(C2=NCCCC2)c2ccccc21	?	0%	?	0%	10%	6
Cc1ccc2[nH]c(=O)c(CN(CCCN3CCOCC3)C(=O)Nc3cccc(Cl)c3)cc2c1	6%	1%	?	8.3µM*	-3%	-28
CCOP(=S)(OCC)N1CCOCCOCCN(P(=S)(OCC)OCC)CCOCCOCC1	-16%	?	10µM*	6.6µM*	?	17
Cc1cc(=O)c(C(=O)Nc2ccc(N3CCOCC3)cc2N2CCOCC2)nn1-c1ccccc1Cl	0%	.	0%	.	-11%	-5
CC(C)NC(=O)N1[C@@H]2CN(C(=O)c3ccc(F)cc3)c3ccccc3[C@@H]2[C@@H]1CO	.	.	.	.	.	-6
CC1(C)Cc2nc3sc4c(OCc5ccccc5)ncnc4c3cc2CO1	6%	?	15%	?	0%	-8
Cn1nc(-c2ccc(Cl)cc2)c2cc(C(=O)NCCCN3CCCC3)sc21	13µM*	?	.	.	.	.
COc1ccc(NC(=O)C2CCCN(S(=O)(=O)c3ccc4c(c3)CCCN4C(C)=O)C2)cc1 (stereo not given)	?	-22%	20%[46.1 µM]	12µM*	?	0
c1ccc(-c2cc(CSc3nc4ccccc4[nH]3)on2)cc1	4µM*	.	?	19%	-15%	?
CCOc1ncccc1C(=O)OCC(=O)Nc1ccc(-c2nc3ccc(C)cc3s2)cc1	-25%	57%	13µM*	227%	?	-9
O=C(CCN1C(=O)/C(=C/c2ccccc2F)SC1=S)NCCc1ccc(O)cc1	?	16%	.	14%	.	-93*
O=c1[nH]c2ccccc2nc1NCc1ccccc1	-2%	4.7µM*	7%[46.1 µM]	23%	-29%[46.1 µM]	27
O=C(Nc1cccc(S(=O)(=O)N2CCCCC2)c1)c1ccc(N2CCCC2=O)cc1	-9%	?	23%	?	-8%	-34
COc1ccc(CCC(C)N2CCC(CO)(Cc3ccccc3)CC2)cc1 (stereo not given)	?	-80%	?	1%	-2%[46.1 µM]	-40
CCc1ccccc1N1C(=O)N(Cc2cccc(Cl)c2)c2ccccc2S1(=O)=O	.	.	.	.	-23%[46.1 µM]	-105*
Cn1c2ccccc2c(=O)c2c(=O)n(-c3ccccc3)c(-c3ccc(C(C)(C)C)cc3)nc21	?	2.6µM*	.	1.9µM*	.	0
